A selection: hits, their analogues and other compounds. The true share with any hit is near 9.5%.
Pf growth 48h: inhibits P. falciparum growth in the first generation, 48 h | P. falciparum luciferase growth in erythrocytes, 48 h | Potency, µM (highest dose often 28.7 µM), inactives show at the top dose activity change, negative = inhibition, actives largely listed as inhibitors | hit rate 5.9% among 310,000 | AID 504832; active means well fitted inhibition curve with a large enough effect; inconclusive means small, poorly fitted or top-dose-only effect, or another doubt; inactive means no such curve, though single readings can be large or run the other way; further: on the % scale 0 is the no-effect control and ±100 the full control effect
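Compounds are pin-transferred into medium, infected erythrocytes (2% hematocrit, 0.1% parasitemia final) are added, and plates sit one parasite generation at 37 C in 5% CO2. Detection reagent is then added and luminescence measured.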
SARS PLpro yeast: SARS-CoV PLP inhibition in yeast | S. cerevisiae expressing SARS-CoV PLpro, growth rescue | hit rate 0.19% among 330,000 | AID 485353 | Potency, µM (top dose mostly 32.9 µM), without a hit: top-dose activity, positive = growth rescue, actives largely listed as activators; further: 0% is about no effect; nearly all actives have a fitted effect of over 55% in size
Pf growth 96h: inhibits malaria parasite growth, 96 h; P. falciparum luciferase reporter growth, 96 h; Potency, µM (top dose mostly 28.7 µM), for the others: top-dose activity change, negative = inhibition, usual class: inhibitors; hit rate 6.9% among 320,000; AID 504834; active means well fitted inhibition curve with a large enough effect; inconclusive means small, poorly fitted or top-dose-only effect, or another doubt; inactive means no such curve, though single readings can be large or run the other way; further: on the % scale 0 is the no-effect control and ±100 the full control effect
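P. falciparum expressing integrated firefly luciferase grown in erythrocytes (2% hematocrit, 0.05% parasitemia final) with compounds for 96 hours at 37 C, 5% CO2. Growth inhibition read as loss of luminescence after adding luciferase detection reagent.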
RE007 growth inh: less growth of the S. pombe RE007 Vpr strain; Potency, µM (highest dose often 92.2 µM), without a hit: at the highest dose activity change, negative = less growth, most hits filed as inhibitors; AID 651644; S. pombe RE007 Vpr strain, BacTiter-Glo ATP luminescence, 24 h; hit rate 0.21% among 360,000; active means well fitted falling curve with a large enough effect; inconclusive means small, poorly fitted or top-dose-only effect; inactive means no such curve, though single readings can be large or run the other way; further: on the % scale 0 is the no-effect control and ±100 the full control effect; nearly all actives have a fitted effect of over 50% in size
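Fission yeast RE007 carrying one integrated HIV-1 vpr copy, seeded at OD 0.01 in PMG+AL medium with 23 nL pinned compound. Grown 24 h at 30 degrees; viability read by BacTiter-Glo luminescence after 5 min.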
NS1 function inh: blocks influenza NS1 protein function | AID 2326 | hit rate 0.4% among 270,000 | Potency, µM (highest dose often 46.1 µM), without a hit: at the highest dose activity, positive = more growth; further: actives are rising curves; nearly all actives have a fitted effect of over 50% in size
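Compounds were scored for reversing the slow growth caused by influenza A NS1 in S. cerevisiae, measured by optical density at 600 nm. Assay medium contained 2% galactose at pH 6.0; NS1-free yeast of the same strain were the positive control.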
* = called active by the depositor; ? = inconclusive; . = no result given; [ ] = remark or other dose. Unless noted, the call rests on the fitted dose curve. Potency means the concentration at half of the fitted maximal effect.

SMILES | Pf growth 48h | SARS PLpro yeast | Pf growth 96h | RE007 growth inh | NS1 function inh
COc1ccc(N(C(=O)c2cccnc2)S(=O)(=O)c2ccc(Cl)cc2)cc1 | 2.1% | ? | 5.22µM* | -8.4% | -10.5%
CCOC(=O)Nc1sc2c(c1C#N)CCCC2 | . | -10.0% | 123.7% | ? | -17.0%
CCc1ccccc1N1CSC2=C(C#N)C(c3ccccc3F)CC(=O)N2C1 (configuration not stated) | . | -3.6% | -15.6% | -13.7% | 0.891µM*
COc1ccc(N/N=C(/C)c2cnnc(-c3ccccc3)n2)cc1 | ? | -27.3% | 0.37µM* | 8.6% | -18.9%
Cc1cc(/C=C(\C#N)C(=O)NCc2cccs2)c(C)n1-c1ccc([N+](=O)[O-])cc1 | 2.33µM* | -15.4% | ? | 1.1% | -0.3%
COc1ccccc1NS(=O)(=O)c1ccc2ccccc2c1 | -1.7% | -7.5% | -11.5% | 3.7% | -5.1%
Cn1c(O)c(/C=N/NC(=O)c2ccncc2)c(=O)n(C)c1=S | -11.7% | -1.6% | 16.5% | -1.3% | 4.6%
CCC(=O)NC(C)c1cc(Cl)c2cccnc2c1O (configuration not stated) | ? | -2.6% | ? | . | .
Cc1ccc(CNC(=O)CCS(=O)(=O)c2ccc3c(c2)CC(C)N3C(=O)C2CC2)cc1 (configuration not stated) | 6.2% | 1.4% | 2.9% | -8.1% | 7.5%
CCC(C)(C)n1nnnc1CN(Cc1cccs1)Cc1cc2cc(OC)ccc2[nH]c1=O | 13.1µM* | -1.3% | . | -9.3% | 6.9%
Fc1ccc(-n2nnnc2-c2cnc(-c3cccs3)nc2C(F)(F)F)cc1 | ? | -12.5% | 5.22µM* | 1.1% | 2.3%
Cc1ccc(C(=O)NCC(c2ccco2)N2CCOCC2)cc1 (configuration not stated) | ? | -3.4% | 6.57µM* | -24.5% | .
CC1SC2(NC1=O)C1CC3CC(C1)CC2C3 (configuration not stated) | -9.0% | 2.2% | ? | 2.8% | .
CSc1ccc2c(c1)N(CCC1CCCCN1C)c1ccccc1S2 (configuration not stated) | 9.28µM* | -3.3% | ? | -7.2%[18.4 µM] | -8.1%
COc1ccc(CCNC(=O)c2ccc(N(C)S(=O)(=O)c3ccccc3)cc2)cc1 | 2.08µM* | -2.3% | ? | 5.7% | -8.6%
COCCNC(=O)c1c(N)n(-c2ccccc2)c2nc3ccccc3nc12 | ? | -2.0% | ? | -0.9% | -9.3%
C=CCCC(=O)N1C[C@H]2CON(C)[C@H]2C[C@H]1c1ccc(-n2ccnc2)cc1 | . | . | . | -5.8% | .
O=C(CCC(=O)N1CCOCC1)Nc1ccc(Cl)c(Cl)c1 | -17.1% | 3.3% | 4.3% | -2.2% | -0.3%
CCOc1ccc2[nH]c(=O)c(CN(Cc3cccs3)Cc3nnnn3C(C)(C)CC)cc2c1 | 8.28µM* | -1.8% | 19.9% | -0.9% | -47.5%
Cc1oc2c(c1C(=O)c1ccc(Cl)cc1)C(=O)C(=O)c1ccccc1-2 | ? | -19.9% | ? | -14.8% | -26.7%
CCOC(=O)c1[nH]c(C)c(C(=O)OCC(=O)NCc2ccc(OC)c(OC)c2)c1C | -10.4% | -3.4% | ? | -2.9% | .
COc1ccc(-n2c(C)nc3sc4c(c3c2=O)CCC4)cc1 | 14.0% | -12.6% | 4.65µM* | -3.9% | .
O=C(Cc1cccc(NC(=O)C2CCCN(C(=O)C3CCC3)C2)c1)Nc1cccc(C(=O)N2CCCC2)c1 (configuration not stated) | ? | -3.5% | 2.33µM* | -5.9% | .
CCc1ccc(N(C(=O)Cn2nnc(-c3ccccc3)n2)C(C(=O)NC2CCCCC2)c2ccccn2)cc1 (configuration not stated) | 12.0% | 9.6% | 418.9% | -3.0% | -0.2%
CCn1c(=O)cc(SCC(=O)Nc2cccnc2)c2ccccc21 | 14.0% | 2.6% | 11.7µM* | 2.1% | -4.2%
SMILES | Pf growth 48h | SARS PLpro yeast | Pf growth 96h | RE007 growth inh | NS1 function inh
CC(C)Cc1nc(NCCN2CCOCC2)c(C#N)c2c1COC(C)(C)C2 | 11.7µM* | -5.9% | . | 1.4% | -43.0%
O=S(=O)(Nc1ccc(-n2cnnn2)cc1)c1ccc(F)c(F)c1F | 3.0% | 0.5% | 6.0% | 1.1% | 1.6%
CCOC(=O)N/N=C1\CCc2ccccc21 | 79.3% | -0.7% | 66.1% | -1.9% | -11.4%
Clc1ccc(-c2cn(-c3nc4ccccc4s3)nn2)cc1 | . | . | . | 1.2% | .
CCN(CC(=O)NCc1ccccc1Cl)CC(=O)Nc1c(F)cccc1F | -10.9% | -0.1% | 28.4% | 1.6% | -5.7%
Cc1cccc(N/C(N)=N/c2nc3c(c(=O)[nH]2)CCCC3)c1 | 13.4% | 1.6% | 22.1% | -1.4% | -20.5%
NS(=O)(=O)c1ccc(NC(=O)c2cc(-c3cccs3)nc3ccccc23)cc1 | 26.1% | 5.9% | 0.415µM* | -8.7% | ?
CC1=CC(C)(C)Nc2ccc(OC(=O)CN3C(=O)c4ccccc4C3=O)cc21 | 14.7µM* | 0.0% | 30.9% | -19.0% | -25.3%
CCOC(=O)C1=C(c2ccccc2)NC(N)=NC1c1ccc(OCc2ccc(C(=O)OC)cc2)cc1 (configuration not stated) | 4.65µM* | -0.3% | 7.38µM* | 8.6% | 4.2%
CC1=C/C(=N\NC(=S)Nc2cccnc2)CC(C)(C)C1 | ? | 19.6% | 2.94µM* | -3.9% | .
CN(CCC1CCOCC1)C(=O)CC1C(=O)NCCN1C/C=C/c1ccccc1 (configuration not stated) | -2.1% | 0.9% | 40.1% | 4.9% | 0.9%
CSCCCN1CCCC(CO)(Cc2ccccc2F)C1 (configuration not stated) | 18.0% | 1.9% | ? | -1.1% | -15.8%
Cc1cc(N2CCCCC2)nc2c(C)cccc12 | 15.3% | 0.6% | 0.0% | -22.0% | 1.2%
Cc1ccc(NC(=O)CSc2ccc(-c3ccccn3)nn2)cc1 | ? | ? | ? | 3.3% | .
COC(=O)c1ccc(N)cc1O | . | -5.3% | 10.4µM* | 16.1% | 3.8%
CN1CCN(c2ccc(C(F)(F)F)cc2NC(=O)Nc2ccccc2)CC1 | . | 7.7% | 1.47µM* | -4.0% | -2.7%
CCCSc1ccc([C@@H]2[C@H]3C(=O)N(CC)C(=O)[C@H]3[C@]3(C(=O)OC)CCCCN23)cc1 | 13.1µM* | -2.2% | 7.38µM* | 3.7% | .
CCC(=O)Nc1ccc(Cl)c(NC(=S)NC(=O)COc2ccc(Cl)cc2)c1 | 32.6% | 3.4% | 1.85µM* | 1.4% | 1.7%
CCN(CC)S(=O)(=O)c1ccc(NC(=O)CSc2nnc(-c3cccc(OC)c3)n2C)cc1 | 10.4µM* | 16.6% | ? | -2.4% | 1.1%

Assay outcomes as filed in PubChem BioAssay.
